This is a sample that favours compounds with a hit; in the whole collection about 3.5% have one here.
14-3-3 Bad inh: disrupts binding of bovine 14-3-3 zeta to phospho-Bad peptide. P63103. TR-FRET 14-3-3zeta/Dy647-pBad peptide displacement, 1 h. inhibition, % at 21.7 µM. hit rate 0.71% among 220,000;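 active means inhibition above about 70%, limit read from the data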
Mcl1-Bid inh: Mcl-1/Bid interaction inhibition; TR-FRET Mcl-1/Bid-Dy647 peptide binding, 1536-well; inhibition, % at 21.7 µM; hit rate 0.97% among 220,000;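 active means compounds that cut the binding signal by more than half at the single screening dose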;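 further: His-tagged Mcl-1 with europium anti-His antibody binding Bid BH3 peptide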
Mcl1-Noxa inh: Mcl-1/Noxa interaction inhibition; Q07820; TR-FRET Mcl-1/Noxa peptide binding, 2 h; hit rate 1.5% among 220,000; inhibition, % at 21.7 µM;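 active means compounds that cut the protein-peptide binding signal by more than 50% relative to plate controls in a single-dose test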;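 further: His-tagged Mcl-1 with rhodamine Noxa BH3 peptide and terbium anti-His antibody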
eIF4E 4G PPI: eIF4E/eIF4G interaction inhibition in translation initiation; TR-FRET eIF4E-eIF4GI(517-606) binding, 2 h; hit rate 0.37% among 220,000; AID 782; inhibition, % at 21.7 µM;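 active means inhibition above about 30%, limit read from the data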
Mcl-1 Bim block: human Bim-Mcl-1 interaction inhibition; Q07820; hit rate 0.1% among 190,000; inhibition, % at 10 µM; Bead-based flow cytometry, Bim peptide-Mcl-1 binding; in the data active means inhibition above about 40%
Hck-Nef inh: inhibitors of human Hck kinase activated by Nef; P08631; Recombinant Hck-YEEI plus Nef, Z-Lyte FRET kinase assay; inhibition, % at 20 µM; hit rate 0.68% among 220,000; AID 463187;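 active means Hck-Nef kinase inhibition above about 50%, limit read from the data; inactive means inhibition below that limit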
Target sequence (P08631 whole entry, looked up): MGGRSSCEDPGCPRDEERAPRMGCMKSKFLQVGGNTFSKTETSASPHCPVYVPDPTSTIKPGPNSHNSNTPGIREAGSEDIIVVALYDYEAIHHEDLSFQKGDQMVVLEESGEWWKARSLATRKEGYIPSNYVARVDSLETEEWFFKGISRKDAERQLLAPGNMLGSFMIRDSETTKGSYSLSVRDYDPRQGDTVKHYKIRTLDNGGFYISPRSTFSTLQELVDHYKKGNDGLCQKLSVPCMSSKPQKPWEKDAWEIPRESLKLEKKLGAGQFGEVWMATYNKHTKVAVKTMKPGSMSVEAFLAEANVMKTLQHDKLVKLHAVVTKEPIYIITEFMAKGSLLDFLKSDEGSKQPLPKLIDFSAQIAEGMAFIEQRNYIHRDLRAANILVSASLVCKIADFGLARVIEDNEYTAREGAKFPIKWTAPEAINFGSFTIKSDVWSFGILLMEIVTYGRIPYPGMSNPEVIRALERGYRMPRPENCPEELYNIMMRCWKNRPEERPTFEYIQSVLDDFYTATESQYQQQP
Of the large screens only hits and unclear results are named; the others gave an inactive call; [ ] = dose if it differs, or a comment.

CSc1nsc(/C=C/Nc2ccc(O)cc2C)c1C#N	Mcl1-Noxa inh 55
C=CCn1c(SCc2ccc(C#N)cc2)nnc1-c1cccc(OC)c1	Mcl1-Bid inh 95
C=C1CCN([C@H](C(=O)NCc2ccc(OC)cc2)C(C)C)S(=O)(=O)c2ccccc21	none (no result: Mcl-1 Bim block)
O=C(NCCCN1CCCC1=O)c1ccc2c(c1)OCO2	Mcl1-Bid inh 61.9
O=C(Nc1cccc(S(=O)(=O)NC2=NCCCCC2)c1)c1cc(-c2ccccc2Cl)nc2ccccc12	none
COC(=O)c1ccc2nc(Nc3nc4c(F)cc(F)cc4s3)sc2c1	Mcl1-Bid inh 63.6, Mcl1-Noxa inh 80.8
Cn1c2ccccc2c2cc(C(=O)NNC(=O)CCl)sc21	Mcl1-Noxa inh 60
CC12CCC(C(=O)Nc3ncc([N+](=O)[O-])s3)(OC1=O)C2(C)C (stereo unspecified)	none
CC(C)C(c1nnnn1C(C)(C)C)N1CCOCC1 (stereo unspecified)	14-3-3 Bad inh 71
O=C(O)c1ccc2c(c1)C(=O)/C(=C/c1ccccc1)C2=O	Mcl1-Noxa inh 64
Cc1cc2ccccn2c1C(=O)c1ccc(N/N=C/c2ccc(C(=O)O)cc2)c([N+](=O)[O-])c1	14-3-3 Bad inh 73.4, Mcl1-Bid inh 72.9, Mcl1-Noxa inh 92.6, eIF4E 4G PPI 53.9 (no result: Mcl-1 Bim block)
C=CCn1cn[nH]c1=S	none
O=C(CSc1ccccc1)NCCSCc1ccccc1	none
Cc1ccnc(N2CCN(C(=O)CSc3nc4ccccc4nc3N3CCC(C)CC3)CC2)c1	none
Cc1nc(SCc2c(F)cccc2Cl)n[nH]1	14-3-3 Bad inh 84.6
CC1CC(C)CN(c2ncnc3c2cnn3Cc2ccc(Cl)cc2)C1 (stereo unspecified)	Mcl1-Noxa inh 64.0
O=C1C(=Cc2ccco2)C(=O)c2ccccc21	none
Cc1ccc(Cl)cc1Nc1nc(-c2sc(NC(=O)c3ccco3)nc2C)cs1	none
O=C(COC(=O)CNC(=O)C1CCCCC1)Nc1ccc(Cl)cc1F	none
Nc1c2c(nc3ccc(Br)cc13)N(Cc1ccccc1)CC2	Mcl1-Noxa inh 83.5
Cc1cc(C)n(CCC(=O)Nc2cccc(F)c2)n1	none
Cc1cc(OCC(O)CNC(C)(C)C)ccc1Cl (stereo unspecified)	none
CC(c1ccon1)N(C)C(=O)CCc1nnc(C2(c3ccc(Cl)cc3)CCC2)o1 (stereo unspecified)	none
CC(C)CNC(=O)COc1cccc(C(=O)NCc2ccccc2)c1	none
O=c1c2ccccc2nc2c3ccccc3cnn12	14-3-3 Bad inh 80
O=C1C(Cl)=C(Nc2ccccc2O)C(=O)N1c1ccccc1	Mcl1-Noxa inh 70
O=C(C1CCN(S(=O)(=O)c2cccnc2)CC1)N1CCN(c2cccc(Cl)c2)CC1	eIF4E 4G PPI 86.3
Cc1nn(-c2ccccc2)c(Cl)c1/C=N/Nc1nncc(=O)[nH]1	none (no result: Mcl-1 Bim block)
O=C(CSc1nc(-c2ccccc2)nc2c1Cc1ccccc1O2)Nc1ccc(C(=O)O)cc1	14-3-3 Bad inh 94.3, Mcl1-Bid inh 88.0, eIF4E 4G PPI 60.1
COc1ccc(S(=O)(=O)Nc2ccc(S(=O)(=O)Nc3ccc(F)cc3)cc2)cc1C	none
N#Cc1c(/N=C/c2ccccc2)oc(-c2ccccc2)c1-c1ccccc1	none
CS(=O)(=O)NN1C(=O)c2ccccc2NC1c1ccccc1 (stereo unspecified)	Mcl-1 Bim block 43
Cc1ccnc(NC(=O)CCC(=O)N(CC(=O)NCc2ccccc2)Cc2cccs2)c1	none
COc1ccc(-c2nc3ncnn3cc2C)cc1F	none
N#C/C(=C/c1ccc(OCc2ccc(C(=O)O)cc2)c(Br)c1)c1cccc(F)c1	Mcl1-Noxa inh 74
Cc1onc(-c2ccc(Cl)cc2Cl)c1-c1csc(N/N=C/c2ccccc2)n1	none (no result: Mcl-1 Bim block)
CC(C)(C)NC(=O)c1sccc1C(=O)O	14-3-3 Bad inh 76.7, Mcl1-Bid inh 90.3, Mcl1-Noxa inh 54.2
O=C1c2ccccc2C(=O)N1CC#CCN1CCN(C(c2ccccc2)c2ccccc2)CC1	Mcl1-Bid inh 62.3
O=C(Nc1cccc(S(=O)(=O)N2CCCCC2)c1)Nc1ccc(Cl)cc1Cl	none
CCOC(=O)c1c(C)[nH]c(C(=O)CC(=O)OC)c1C	none
CC(=O)Nc1ccc2nc(NC(=O)COc3ccc([N+](=O)[O-])cc3)sc2c1	Mcl1-Noxa inh 56
COc1cccc(CC2(CO)CCN(Cc3ccc4cccc(F)c4n3)CC2)c1	14-3-3 Bad inh 90.1
CCOC(=O)C1=NN(c2ccc(C)cc2)CC1C(=O)OC (stereo unspecified)	none
Cc1cc2nc(-c3ccc(SCC(=O)Nc4nccs4)nc3)[nH]c2cc1C	Mcl1-Noxa inh 73.3
FC(F)(F)c1cccc(N2CCN(Cc3ccoc3)CC2)c1	Mcl1-Bid inh 53.5
NC(=O)C1CCCN(Cc2ccc(Cl)cc2)C1 (stereo unspecified)	14-3-3 Bad inh 72.4
Nc1ncnc2c1nc(SCCO)n2Cc1ccccc1	none
Cc1ccc(NC(=O)c2ccc(OCc3c(C)noc3C)cc2)cc1	none (no result: Mcl-1 Bim block)
COc1ccc(C(=O)Nc2ccc3oc(Cc4ccc(Cl)cc4)nc3c2)cc1OC	eIF4E 4G PPI 52.8
CS(=O)(=O)NCc1ccc(C(=O)NCCOc2ccccc2)cc1	Mcl1-Bid inh 91
CCn1c(CSc2nc3ccccc3s2)nnc1SCC(=O)c1ccc(O)c(O)c1	Mcl1-Noxa inh 61.6
COc1ccc(CNC(=O)COC(=O)c2ccco2)cc1	none
Nc1c2c(nc3ccccc13)N(C1CCCCC1)CC2	none (no result: Hck-Nef inh)
Cc1cccc(NC2=Nc3ccccc3N3C2=Nc2c(c(C)nn2-c2ccccc2)C3c2ccc(O)c(O)c2)c1 (stereo unspecified)	Mcl1-Noxa inh 63
CC(=O)Nc1ccc(NC(=O)COc2ccc([N+](=O)[O-])cc2)cc1	none
CCCn1c(SCC(=O)C(C)(C)C)nc2ccccc21	none
O=C(O)/C=C/C(=O)N(Cc1ccc2c(c1)OCO2)C1CC(=O)N(CCc2ccccc2)C1=O (stereo unspecified)	none
N#Cc1c(N)oc(-c2ccco2)c1-c1ccco1	none
CC(C)Cc1c2c([nH]c(=S)c1C#N)CCCC2	Mcl1-Noxa inh 50.9
O=C(N/N=C/c1ccncc1)c1cccc(S(=O)(=O)Nc2ccc(Cl)cc2)c1	Mcl1-Bid inh 79, eIF4E 4G PPI 92 (no result: Mcl-1 Bim block)

Compound activity: PubChem, several laboratories
